Compound activity deposited in PubChem by National Center for Advancing Translational Sciences (NCATS).
HT1080-NT tox = kills 2HG-producing HT-1080-NT fibrosarcoma cells | Potency, µM (titrated, usually from 46.1 µM), hits mostly cytotoxic | HT-1080-NT fibrosarcoma viability, CellTiter-Glo ATP luminescence, 48 h | actives 1.6% (n = 360,000) | AID 686970;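 further: NT is the 2HG producing partner of a matched IDH1 knockdown line; nearly all actives have a fitted effect of over 55% in size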
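Read-out is CellTiter-Glo luminescence after 10 minutes at room temperature, following 48 hours' compound treatment of HT-1080-NT cells (750 cells/well, RPMI, 5% FBS, 37 degrees C).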
HT1080 IDH1KD tx = kills HT-1080 cells with IDH1 knockdown; HT-1080 IDH1 knockdown viability, ATP luminescence, 48 h; Potency, µM (titrated, usually from 46.1 µM), usual class: cytotoxic; actives 2% (n = 360,000)
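Assay cells: HT-1080 with IDH1 knockdown, 750 per well, RPMI/5% FBS. Exposure: 48 h at 37 °C following 2 h pre-incubation. Read: CellTiter-Glo luminescence; fitted concentration-response, curve class assigned.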
TGFb SMAD3 inh = inhibitors of TGF-b signaling | AID 588855 | actives 1.2% (n = 410,000) | HepG2 CAGA-GFP TGF-b/SMAD3 reporter, GFP fluorescence, 18 h; TGF-beta stimulated, 500 pg/mL final | Potency, µM (top dose mostly 46.1 µM), actives largely listed as inhibitors; further: nearly all actives have a fitted effect of over 65% in size
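Per well, imaged GFP fluorescence of HEPG2 CAGA-GFP cells gives the signal; cells get compound, then TGF-beta (500 pg/mL final), 18 h at 37 degrees C; %Activity versus -TGF-beta and +DMSO controls.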
HepG2 tox = counter-screen for TGF-b inhibitors: cytotoxicity in HepG2 cells. HepG2 CAGA-GFP viability, ATP luminescence, 18 h. Potency, µM (doses to about 46.1 µM), actives largely listed as cytotoxic. actives 0.76% (n = 410,000). AID 588856
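HepG2 CAGA-GFP cells (1000/well, DMEM with 1% FBS) received compound, then TGF-beta at 500 pg/mL final, and were incubated 18 hours at 37 degrees C. Viability was read by CellTiter-Glo luminescence. Media-only wells were set as complete cell-killing and DMSO as no toxicity.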
DT40 TDP1 no CPT = qHTS for Inhibitors of human tyrosyl-DNA phosphodiesterase 1 (TDP1): qHTS in cells in absence of CPT | actives 15% (n = 420,000) | DT40 Tdp1-/- hTDP1 cells, no CPT, ATP luminescence, 48 h | Potency, µM (titrated, usually from 46.2 µM), usual class: inhibitors | AID 686978, 2013; further: nearly all actives have a fitted effect of over 55% in size
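Compound effects on proliferation are scored in DT40 Tdp1-/-;hTDP1 cells in the absence of CPT. ATP levels (CellTiter-Glo luminescence) are recorded after a ≥48 hr, 37 °C incubation.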
DT40 TDP1 CPT = DT40-hTDP1 cell growth loss with CPT | chicken DT40 Tdp1-/-;hTDP1 cells + 20 nM CPT, ATP luminescence, 48 h | Potency, µM (top dose mostly 46.2 µM), actives largely listed as inhibitors | AID 686979 | actives 12% (n = 420,000); further: nearly all actives have a fitted effect of over 55% in size
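Chicken DT40 Tdp1-/- cells complemented with human TDP1, 400 cells/well, exposed to compounds plus 20 nM camptothecin for at least 48 h at 37 C; viability read as ATP content by CellTiter-Glo luminescence.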
Hits are given with their value; [ ] = remark or other dose. This is a sample that favours compounds with a hit; in the whole collection about 17% have one here. The call rests on the fitted dose curve; in most records, active means well fitted curve in the direction sought with a large enough effect; inconclusive means small, poorly fitted or top-dose-only effect, or another doubt; inactive means no such curve, though single readings can be large; an effect the other way counts as inactive or inconclusive.

How did COc1cccc([C@@H]2Oc3ccc(Br)cc3C(=O)[C@H]2OC(=O)NC2CCCC2)c1 do in these assays?
HT1080-NT tox: inactive; HT1080 IDH1KD tx: inconclusive; TGFb SMAD3 inh: inconclusive; HepG2 tox: inactive; DT40 TDP1 no CPT: inconclusive; DT40 TDP1 CPT: inconclusive

How did CCc1nc2cc(C(=O)NC3CCOC(C)(C)C3)cc(NC(=O)c3ccccc3OC)c2n1C (stereo not drawn) do in these assays?
DT40 TDP1 no CPT: inactive; DT40 TDP1 CPT: inactive

What do the screens show for `COC(=O)c1c(-c2ccc(F)cc2)noc1N`?
HT1080-NT tox: inactive[9.24 µM]; HT1080 IDH1KD tx: 11µM; TGFb SMAD3 inh: inactive; HepG2 tox: inactive; DT40 TDP1 no CPT: inactive; DT40 TDP1 CPT: inactive

What do the screens show for `Cc1ccc(Cl)cc1S(=O)(=O)N1CCC(C(=O)NC2CCN(Cc3ccccc3)CC2)CC1`?
HT1080-NT tox: inactive; HT1080 IDH1KD tx: inactive; TGFb SMAD3 inh: inactive; HepG2 tox: inactive; DT40 TDP1 no CPT: 15µM; DT40 TDP1 CPT: inconclusive

What do the screens show for `CC(C)(C)n1ncc2c(=O)n(Cc3c(Cl)ccc(Cl)c3Cl)cnc21`?
TGFb SMAD3 inh: inactive; HepG2 tox: inactive

Results for CCCCN1C(=O)CCC(C(=O)O)C1c1ccc([N+](=O)[O-])cc1 (stereo not drawn) ?
HT1080-NT tox: inactive; HT1080 IDH1KD tx: inactive; TGFb SMAD3 inh: inactive; HepG2 tox: inactive; DT40 TDP1 no CPT: inactive; DT40 TDP1 CPT: inactive

What do the screens show for `O=C(CSc1nc2ccccc2c(=O)n1CC1CCCO1)Nc1ccc(F)cc1` (stereo not drawn)?
HT1080-NT tox: inactive; HT1080 IDH1KD tx: inactive; TGFb SMAD3 inh: inactive; HepG2 tox: inactive; DT40 TDP1 no CPT: inconclusive; DT40 TDP1 CPT: inconclusive

Results for COc1ccc(N2CCN(c3nc4c(c(=O)n(C)c(=O)n4C)n3Cc3ccccc3)CC2)cc1 ?
HT1080-NT tox: inactive; HT1080 IDH1KD tx: inactive; TGFb SMAD3 inh: inactive; HepG2 tox: inactive; DT40 TDP1 no CPT: inconclusive; DT40 TDP1 CPT: 23.1µM

What do the screens show for `CC(C)CNc1nc2c(c(=O)n(C)c(=O)n2C)n1Cc1cccc(Br)c1`?
HT1080-NT tox: inactive; HT1080 IDH1KD tx: inactive; TGFb SMAD3 inh: inactive; HepG2 tox: inactive; DT40 TDP1 no CPT: 23.1µM; DT40 TDP1 CPT: 20.6µM

What do the screens show for `Cc1cc(NC(=O)C2CC(=O)N(c3cccc(Cl)c3)C2)no1` (stereo not drawn)?
HT1080-NT tox: inactive; HT1080 IDH1KD tx: inactive; TGFb SMAD3 inh: inactive; HepG2 tox: inactive; DT40 TDP1 no CPT: inactive; DT40 TDP1 CPT: inactive

Results for N#Cc1c(F)cccc1NCc1cccnc1 ?
HT1080-NT tox: inactive; HT1080 IDH1KD tx: inactive; TGFb SMAD3 inh: inactive; HepG2 tox: inactive; DT40 TDP1 no CPT: inactive; DT40 TDP1 CPT: inactive

How did Cc1cccc(Cn2c(=O)oc3ccc(C)cc32)c1 do in these assays?
HT1080-NT tox: inactive; HT1080 IDH1KD tx: inactive; TGFb SMAD3 inh: inactive; HepG2 tox: inactive; DT40 TDP1 no CPT: inactive; DT40 TDP1 CPT: inactive

What do the screens show for `CCOC(=O)c1ccc(Oc2coc3cc(O)ccc3c2=O)cc1`?
HT1080-NT tox: inactive; HT1080 IDH1KD tx: inactive; TGFb SMAD3 inh: inactive; HepG2 tox: inactive; DT40 TDP1 no CPT: inactive; DT40 TDP1 CPT: inactive

What do the screens show for `O=[N+]([O-])c1cnc(Sc2ccncn2)c([N+](=O)[O-])c1`?
HT1080-NT tox: inactive; HT1080 IDH1KD tx: inactive; TGFb SMAD3 inh: inconclusive; HepG2 tox: inactive; DT40 TDP1 no CPT: 1.2µM; DT40 TDP1 CPT: 1.2µM

Results for CC(C)c1cccc(-c2csc(C(C)(O)c3cccc(F)c3)n2)c1 (stereo not drawn) ?
HT1080-NT tox: inactive; HT1080 IDH1KD tx: inconclusive; TGFb SMAD3 inh: inconclusive; HepG2 tox: 15.8µM; DT40 TDP1 no CPT: inconclusive; DT40 TDP1 CPT: 20.6µM
